The list is not random: actives were taken first. Their share in the collection is about 10%.
G9a block = blocks human histone lysine methyltransferase G9a; 350,000 compounds, 8.8% hits; Q96KQ7; Potency, µM (series often up to 102 µM), without a hit: at the top dose activity, negative = inhibition, actives largely listed as inhibitors; G9a H3K9 monomethylation, AlphaScreen, 2 h; also: % is scaled to controls: 0 for no effect and ±100 for the full control effect; nearly all actives have a fitted effect of over 75% in size
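Compounds were preincubated with 20 nM G9a for 15 min, after which biotinylated H3K9 peptide (500 nM) and SAM (20 uM) started a 2 h room-temperature reaction. Monomethylated product was quantified by antibody-based AlphaScreen chemiluminescence.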
JMJD2A Tudor inh = inhibitors of human JMJD2A Tudor domain. AlphaScreen JMJD2A-Tudor / H3K4me3 peptide binding. Potency, µM (highest dose often 114 µM), for the others: top-dose activity change, negative = inhibition, most hits filed as inhibitors. 390,000 compounds, 4.4% hits. AID 504339; also: % is scaled to controls: 0 for no effect and ±100 for the full control effect; nearly all actives have a fitted effect of over 50% in size
Target sequence (O75164 whole entry, looked up, the tested form may be a part): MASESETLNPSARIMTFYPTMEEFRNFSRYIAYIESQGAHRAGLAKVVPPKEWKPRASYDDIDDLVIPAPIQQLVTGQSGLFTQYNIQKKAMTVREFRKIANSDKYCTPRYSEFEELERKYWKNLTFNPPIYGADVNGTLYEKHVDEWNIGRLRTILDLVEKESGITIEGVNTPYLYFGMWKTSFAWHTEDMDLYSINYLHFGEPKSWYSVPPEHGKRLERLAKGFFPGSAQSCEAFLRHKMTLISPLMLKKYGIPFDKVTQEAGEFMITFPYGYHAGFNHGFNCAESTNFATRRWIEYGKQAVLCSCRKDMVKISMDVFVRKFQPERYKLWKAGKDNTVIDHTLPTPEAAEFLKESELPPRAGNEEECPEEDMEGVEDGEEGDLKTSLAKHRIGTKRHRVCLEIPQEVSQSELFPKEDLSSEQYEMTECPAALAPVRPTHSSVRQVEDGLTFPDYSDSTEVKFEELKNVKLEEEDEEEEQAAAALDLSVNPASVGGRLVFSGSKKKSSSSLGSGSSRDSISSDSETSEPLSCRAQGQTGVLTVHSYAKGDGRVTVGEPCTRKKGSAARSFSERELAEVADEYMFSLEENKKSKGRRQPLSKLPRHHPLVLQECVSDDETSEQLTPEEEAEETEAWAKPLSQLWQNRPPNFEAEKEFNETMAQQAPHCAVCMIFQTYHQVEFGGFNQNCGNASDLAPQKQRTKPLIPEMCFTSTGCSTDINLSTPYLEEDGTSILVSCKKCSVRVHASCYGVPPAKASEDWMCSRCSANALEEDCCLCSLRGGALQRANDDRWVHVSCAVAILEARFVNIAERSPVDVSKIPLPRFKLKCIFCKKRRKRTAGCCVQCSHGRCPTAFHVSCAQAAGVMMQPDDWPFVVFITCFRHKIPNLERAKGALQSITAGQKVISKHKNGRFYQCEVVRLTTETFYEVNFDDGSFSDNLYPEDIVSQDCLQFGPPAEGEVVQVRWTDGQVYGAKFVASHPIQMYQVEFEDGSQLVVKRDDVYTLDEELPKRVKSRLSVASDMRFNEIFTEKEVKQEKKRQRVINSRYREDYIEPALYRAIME
GLS inhibitor = inhibitors of human glutaminase (GLS) | GLS enzymatic activity, qHTS titration | Potency, µM (titrated, usually from 45.5 µM), without a hit: at the top dose activity change, negative = inhibition, hits mostly inhibitors | 410,000 compounds, 0.21% hits; also: % is scaled to controls: 0 for no effect and ±100 for the full control effect
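Assay buffer: 45 mM KH2PO4 pH 8.2, 0.02% Tween-20. hKGA acts on L-glutamine (1 mM solution added); product glutamate is reported by an oxidase/peroxidase Amplex Red coupling, with fluorescence taken at baseline and 30 min.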
BAZ2B inh = blocks human BAZ2B | Potency, µM (top dose mostly 114 µM), for the others: top-dose activity change, negative = inhibition, actives largely listed as inhibitors | AlphaScreen BAZ2B-H3K14Ac peptide displacement | 360,000 compounds, 4.4% hits | Q9UIF8; also: % is scaled to controls: 0 for no effect and ±100 for the full control effect; nearly all actives have a fitted effect of over 60% in size
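BAZ2B (50 nM) with biotin-H3(5-23)K14Ac peptide (50 nM) in PBS pH 7.4, 0.01% Tween-20, preformed 30 min, then compound 30 min at room temperature; top concentration 110uM. AlphaScreen streptavidin donor/nickel chelate acceptor beads (10 ug/mL final), 20 min dark, signal read.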
HP1b binding inh = blocks HP1-beta chromodomain binding to methylated histone tails. Potency, µM (doses to about 114 µM), for the others: at the highest dose activity change, negative = inhibition, usual class: inhibitors. AID 540317. 390,000 compounds, 0.56% hits. P83916. AlphaScreen HP1-beta / biotin-H3K9me3 peptide binding; also: nearly all actives have a fitted effect of over 70% in size
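AlphaScreen: HP1-beta (50 nM) preformed 30 min with biotin-H3(1-18)K9me3 peptide (50 nM) in PBS pH 7.4, 0.01% Tween-20. Compound added for 30 min at RT, then streptavidin donor/nickel chelate acceptor beads (10 ug/mL) for 30 min.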
Active calls of the source: *; u = inconclusive; x = no result shown; [ ] = remark or other dose. Calls follow the shape of the dose curve; as a rule, active = well fitted curve in the direction sought with a large enough effect; inconclusive = small, poorly fitted or top-dose-only effect, or another doubt; inactive = no such curve, though single readings can be large; an effect the other way counts as inactive or inconclusive. Potency is read from the fitted curve at half-maximal effect.

SMILES | G9a block | JMJD2A Tudor inh | GLS inhibitor | BAZ2B inh | HP1b binding inh
COc1ccc(-n2c3c(cc(-c4nc(-c5ccc(Cl)cc5)cs4)c2=O)C(=O)CC(C)(C)C3)cc1Cl | 8.91µM* | -9.9% | 1.1% | -35.9% | 29.3%
COc1ccc(Cc2nnc(NC(=O)Nc3ccccc3F)s2)cc1OC | x | -15.0% | 2.8% | -1.4% | 18.4%
O=C(CSc1nc2ccccc2c(=O)n1Cc1ccco1)N1CCN(c2ccccc2)CC1 | 14.1µM* | -4.4% | 11.1% | u | u
CC1(C)CC(=O)c2cc(-c3nc(-c4ccc(Cl)cc4)cs3)c(=O)n(-c3ccc(Cl)cc3)c2C1 | -1.1%[59 µM] | -1.4% | -2.9% | 7.0% | 40.2%
COc1ccc(C2(C(=O)N3CCC(n4nc(-c5ccccc5)oc4=O)CC3)CC2)cc1 | 47.5% | -5.3% | -1.9% | -8.5% | 43.6%
CCOc1ccc(N=c2scc(-c3ccccc3)n2CCO)cc1 | 15.8µM* | u | 37.0% | 8.91µM* | u
C=CCN1c2ccccc2Sc2cnccc21 | x | x | 1.3% | x | x
Cc1ccc(C(=O)N/C(=C/c2ccc(-c3ccc(Br)cc3)o2)C(=O)NC2CCS(=O)(=O)C2)cc1 (centres undefined) | 2.4%[59 µM] | -4.7% | 5.5% | -22.1% | 32.7%
NC(=S)c1ccc[n+]([C@@H]2O[C@@H](COP(=O)([O-])OP(=O)(O)OC[C@H]3O[C@@H](n4cnc5c(N)ncnc54)[C@H](OP(=O)(O)O)[C@@H]3O)C(O)C2O)c1 (some centres undefined) | 7.94µM* | x | x | x | x
CCc1cc(CNC(=O)c2ccc(OC)c(OC3CCN(C(C)C)CC3)c2)on1 | 15.9% | -5.5% | -1.8% | -1.7% | 7.5%
CCN(CC)CCCOc1ccc(C)cc1Br | 20µM* | 14.1µM* | 13.4% | 79.4µM* | u
O=C(NCc1ccc(Cl)cc1)C1=Cc2cc(Br)ccc2OC1 | 11.6%[59 µM] | 0.3% | 5.5% | 0.4% | 30.6%[57 µM]
COc1ccc2cc(C(=O)CS(=O)(=O)c3ccccc3)c(=O)oc2c1 | 20.4% | -5.3% | 5.8% | -18.9% | 9.3%[57 µM]
COc1cc(CNC(C)(C)C)cc(Br)c1OCc1cccs1 | -1.3%[59 µM] | -26.8% | 4.9% | 4.3% | -0.2%
O=C(NCCCNC(=O)c1ccccn1)c1cccc(F)c1 | 36.4% | -11.9% | 2.0% | 1.7% | 3.9%
Cc1ccc(-n2ncc(C(=O)NCCc3ccsc3)c2C2CCN(C(=O)OC(C)(C)C)CC2)cc1C | -32.7%[59 µM] | -29.4% | -9.6% | 2.8%[57.1 µM] | 4.5%
Cc1ccc(C)c(S(=O)(=O)NCC(c2ccco2)N2CCc3ccccc3C2)c1 (centres undefined) | 0.8% | -16.7% | -9.3% | 9.2% | 36.5%
CC(C)(C)n1nc2c(c1NC(=O)Cc1cccc3ccccc13)CS(=O)(=O)C2 | 0.8% | -9.8% | -7.9% | -15.4% | 32.7%
C=C(C)COc1ccc(-c2[nH]ncc2-c2ccc(OC)cc2)c(O)c1 | 22.6%[59 µM] | u | 4.5% | -15.4% | 13.8%
COc1ccc(/C=C2/SC(=S)N(CCC(=O)N3CCN(C)CC3)C2=O)cc1 | u | -25.6% | 1.7% | -4.5% | 1.8%
CCc1ccc(/C(C)=N\Nc2ccc([N+](=O)[O-])cc2)cc1 | 32.4%[0.501 µM] | -21.3% | 1.0% | -3.4% | 3.4%
CCC1(c2ccc(OC)cc2)NC(=O)N(CC(=O)c2ccc3c(c2)OCCO3)C1=O (centres undefined) | 1.1%[12.7 µM] | -16.4% | 4.9% | 1.0% | 16.1%
O=C(O)CSc1c[nH]c2ccccc12 | -45.2%[59 µM] | -10.4% | -2.8% | -11.5% | 22.7%
COC(=O)C(CC(=O)c1ccc(Br)cc1)n1nc(C)cc1C (centres undefined) | x | -13.1% | 0.0% | u | -8.3%
CCOc1ccccc1OCCOc1cccc(C(F)(F)F)c1 | 116.7%[59 µM] | 163.0% | 3.2% | 255.0% | 191.4%
SMILES | G9a block | JMJD2A Tudor inh | GLS inhibitor | BAZ2B inh | HP1b binding inh
CCOC(=O)C1CCN(C(=O)c2cn(C)c(=O)c3cc(OC)c(OC)cc23)CC1 | -3.7%[59 µM] | -6.4% | -6.5% | -5.6% | 49.8%
Cc1ccnc(N=O)c1 | x | 20µM* | 1.2% | x | u
C/C(=N\Nc1ccc([N+](=O)[O-])cc1)c1ccc(N)cc1 | 7.08µM* | u | 4.4% | -2.9% | -30.0%
CC(C)CN1CCN(Cc2ccc(C#CC(C)(C)O)cc2)CC1CCO (centres undefined) | u | 0.0% | 15.7% | -5.4% | 11.2%
O=[N+]([O-])c1ccc(O)c(/C=N/NC(=S)Nc2ccc(Cl)cc2Cl)c1 | x | 79.4µM* | -6.9% | 31.6µM* | -13.1%
Cc1ccc(N=Nc2ccc(O)c3ncccc23)cc1C | u | u | 2.1% | -30.1% | -5.5%
O=C(COC(=O)c1cncc(Br)c1)Nc1ccc(N2CCCCC2)cc1 | u | u | 22.9% | u | 3.8%
Oc1cc(Br)ccc1C=Nc1ccc(N2CCCCC2)cc1 | 44.7µM* | -21.4% | 26.9% | u | 61.0%
CC(C)C1C(=O)N(Cc2cn(CC3CCCCC3)nn2)CCS(=O)(=O)N1Cc1ccc(-c2ccc(F)nc2)cc1 (centres undefined) | x | x | 0.1% | x | x
CN(C)S(=O)(=O)c1cccc(NC(=O)CSc2cccc3cccnc23)c1 | 56.2µM* | u | u | 56.2µM* | -7.4%
O=C(O)c1ccc(Nc2nc3ccc(Cl)cc3[nH]2)cc1 | 44.7µM* | u | 14.5% | u | 3.2%
Cc1nn(-c2ncc(C(F)(F)F)cc2Cl)c(=O)n1-c1ccc(F)cc1 | 10.8% | 50.1µM* | 7.3% | -12.3% | 9.9%
Cc1cc(C)cc(-n2c(C)c3c(C)nnc(C)c3c2C)c1 | u | u | -1.4% | u | -18.7%
O=C(CSc1nc2ccc(S(=O)(=O)N3CCOCC3)cc2[nH]1)N1CCOCC1 | 1.78µM* | 79.4µM* | -12.2% | -37.1% | u
O=C(O)c1ccccc1N/N=C/c1cc(Br)cc(Br)c1O | x | u | u | 44.7µM* | -24.3%
Clc1ccc(OCCCCCN2CCCC2)c(Br)c1 | u | 2µM* | 2.2% | 79.4µM* | u
CCn1c(=O)c(C(=O)CN2CCN(S(=O)(=O)c3ccccc3)CC2)c(N)n(Cc2ccccc2)c1=O | -7.1% | u | 2.0% | -12.6% | 2.0%
Cc1ccc(S(=O)(=O)N(CC(=O)NCc2cccnc2)c2ccc(F)cc2)cc1 | -11.3% | -15.7% | 7.6% | 0.3% | 1.6%
COc1ccc(N2CCN(C(=O)c3cnc(N4CCOCC4)c4ccccc34)CC2)cc1 | u | -31.6% | 1.7% | u | -0.8%[57 µM]
Cc1cc(-n2c(C)cc(C(=O)CCl)c2C)no1 | 50.1µM* | -22.1% | -8.5% | x | 41.8%
C=CCN(c1ccccc1)S(=O)(=O)c1cccc(C(=O)O)c1 | 7.3%[12.7 µM] | -7.3% | -2.8% | 11.7% | 33.4%

Compound activity as filed in PubChem BioAssay.
